From PubChem BioAssay AID1259343 (VanderVen Lab, College of Veterinary Medicine, Cornell …, 2017) come the findings set out here.

In all, about 6,200 compounds went through this assay and about 2,900 (47%) were called active. The set was probably picked from earlier hits. The list shows a part of the results. A number with no mark means an inactive call. Cut-off read from the data, not from the text of the source: active = inhibition above about 50%; inactive = the rest.

The nature of the assay: Mycobacterium tuberculosis growth inhibition, primary screen (AID 1259343). The following applies: inhibition: at 10 µM, stronger effect = higher value; outcome: 10 uM.
As usually defined, the inhibition is the relative decrease from the control value, in per cent. Regarding `CCc1cnc(-c2cccc(O)c2)nc1`, the inhibition was 87.9% (active).

On to `Cc1ccc(OCc2cc(C(=O)NCCc3ccc(C(F)(F)F)cc3)no2)cn1`, for which the inhibition is 68.3% (active). For `CC(C)NC(=S)NN=Cc1c(F)c(F)c(F)c(F)c1F`, the inhibition is 82.9% (active). The value for `CC(=O)Nc1cc(C)nn1-c1nc(C)c(C)c(=O)[nH]1` was 101% (active); that for `Cc1ccccc1CC1(CO)CCCN(C(=O)CCC(F)(F)F)C1` (configuration not stated) was 29.1%. Take `O=C(Cc1cc(-c2ccc(F)cc2)on1)N1CCCc2ccccc21`: the inhibition is 56.2% (active).

Consider `CC(NC(=O)C1Cc2ccccc2O1)c1ccc(Cl)s1` (configuration not stated), for which the inhibition is 4.06%. Regarding `CSc1nnc(SCc2cc(C)no2)s1`, the inhibition was 27.2%. The value for `CC(C)(C)C(=O)/C=c1/[nH]c(=O)/c(=C/c2ccc(F)c(Br)c2)s1` was 101% (active); that for `CC(C(=O)O)c1ccc2c(c1)[nH]c1ccc(Cl)cc12` (configuration not stated) was 86% (active); that for `O=C(COc1ccc(Cl)cc1)N1CCC(c2nc(-c3ccc(Cl)cc3F)no2)CC1` was 64.9% (active). As to `NC(=O)c1ccccc1OCc1csc(COc2ccc(F)cc2)n1`, the inhibition was 15.8%.

`O=C(O)c1cc([N+](=O)[O-])ccc1NCCCc1ccccc1`: the inhibition is -0.63%. Take `COc1ccc(-n2cc(CNCc3ccc4c(c3)OCO4)c(-c3ccccc3Cl)n2)cc1`: the inhibition is 61.7% (active). Regarding `O=S(=O)(CCCOc1ccc2c(c1)OCO2)NC1CCCCCC1`, the inhibition is 93% (active). Regarding `CCOc1ccc(Oc2ccc(NC(C)=O)cc2)cc1`, the inhibition is -0.29%. Regarding `COc1ccc(C2=NOC(c3ccc(C)cc3)C2)cc1` (configuration not stated), the inhibition is 22.2%. As to `Nc1c(C(=O)CCC(=O)O)oc2ccc(Br)cc12`, the inhibition was 68% (active). The value for `C/C=C/c1cc(C(=O)Nc2nc(C)cs2)cc(OC)c1OC` was 57.2% (active).

Take `Cn1ccnc1-c1nccn1Cc1ccc(CN2CCCC2)cc1`: the inhibition is -4.25%. For `O=C(O)c1cnc(/C=C/c2cnn(-c3ccc(Cl)cc3)c2)s1` the value was 62.2% (active); for `NS(=O)(=O)c1ccc(N2CCN(c3cccc(Cl)c3)CC2)nc1`, 52.9% (active). Take `CC(C)COc1ccc(NC(=O)c2nn(C)c(=O)c3ccccc23)cc1Cl`: the inhibition is 24.1%. The value for `O=C(CSC(F)(F)F)NCC1CCC1` was -78.2%; that for `COc1cccc(C(=O)CSc2nnc(NC(=O)c3cccc(Cl)c3)s2)c1` was 55.3% (active). For `c1ccc(-c2cn3c(n2)CCc2ccc4cccnc4c2-3)cc1` the value was 16.6%; for `OC1(c2ccc(OCc3ccccc3)cc2)CCOCC1`, 30.5%; for `O=S(=O)(CCCOc1ccc2c(c1)OCO2)N1CCCCCC1`, 86% (active). For `Cc1nc(C)c(Cc2ccccc2Cl)c(N2CCN(C(=O)c3cccc(Br)c3)CC2)n1` the value was 29.3%; for `c1ccc2[nH]c(CCC3CCCCC3)nc2c1`, -43.3%; for `CCOc1ccc(OCCOc2ccc(Cl)cc2)cc1`, 93.8% (active).

As for `CNC(=O)COc1ccc(-c2c(C)cccc2C)cc1`, the inhibition was 26.1%. The value for `CC(NC(=O)c1ccc(Cl)o1)c1ccc(C(F)(F)F)cc1` (configuration not stated) was 85.3% (active); that for `OCCc1ccc(-c2noc(C3CCC3)n2)cc1` was 40.7%; that for `N#Cc1cccc(S(=O)(=O)Nc2cc(C(F)(F)F)ccc2-n2cccn2)c1` was 33.2%. In the case of `COc1ccccc1OCCCCOc1ccccc1Cl`, the inhibition was 67.2% (active). The value for `Cc1cc(=O)[nH]c(-n2nc(C)cc2NC(=O)Cc2cccs2)n1` was 101% (active); that for `Cc1cc(C(=O)Nc2ccc(C(C)C)cc2)c(C)o1` was 61.2% (active). The value for `O=C(NC12CC3CC(CC(C3)C1)C2)c1cncc(Br)c1` was 50.2% (active); that for `CC(C)CC(NC(=O)c1ccc(Cl)cc1Cl)C(=O)Nc1ncn[nH]1` (configuration not stated) was 3.98%; that for `OC(c1ccccc1)c1ncc(-c2ccc(Oc3ccccc3)cc2)[nH]1` (configuration not stated) was 36.3%. For `CSc1cccc(NC(=O)c2cc(=O)c(OCc3ccc(F)cc3)c[nH]2)c1` the value was 85.5% (active).

As to `CC(C)(C)OC(=O)Nc1cc2ccccc2cc1C(=O)O`, the inhibition is 79.6% (active). For `CCC(Sc1ncnc2c1nnn2-c1ccc(F)cc1)C(=O)OC` (configuration not stated), the inhibition is 42.6%. For `O=[N+]([O-])c1ccc(Cl)c(S(=O)(=O)Nc2ccc(F)cc2Cl)c1` the value was 78.2% (active); for `FC(F)(F)c1cc(-c2ccco2)nc2c1cnn2Cc1cccnc1`, 37%. In the case of `CN(C1CCCCC1)S(=O)(=O)N1CCN(c2cccc(F)c2C#N)CC1`, the inhibition was 10.2%. The value for `CO[C@H]1C=CO[C@@]2(C)Oc3c(C)c(O)c4c(O)c(c5c(nc6cc(C)ccn65)c4c3C2=O)NC(=O)C(C)=CC=C[C@H](C)[C@H](O)[C@@H](C)[C@@H](O)[C@@H](C)[C@H](OC(C)=O)[C@@H]1C` was 98.5% (active). As for `CCOc1ccc(Cl)cc1CNc1nnnn1C`, the inhibition is -8.06%. The value for `CN(C)c1ccc(CNC(=O)c2ccc3c(c2)CCCC3)cc1` was -5.89%; that for `Cn1c(=O)c([N+](=O)[O-])c(N2CCN(Cc3ccc(Cl)cc3Cl)CC2)c2ccccc21` was 40.7%. For `Cc1ccc(NC(=O)NC(=O)CN(Cc2ccco2)C2CC2)cc1C`, the inhibition is -3.72%.

Take `CC(C)CC(=O)NC(=S)NCc1ccccc1`: the inhibition is 52.5% (active). The value for `CCCC(C)C1(CC)C(=O)NC(=S)NC1=O` (configuration not stated) was 32.6%. For `CCOc1nc(C#N)nc(N2CCOCC2)n1` the value was 22.3%; for `CC(C)c1nc(CCNC(=O)C2CC2c2cccc(O)c2)cs1` (configuration not stated), 39.2%; for `Cc1cc(C)nc(Nc2nc(C(N)Cc3ccc(Cl)cc3)cs2)n1` (configuration not stated), 73.2% (active). For `CCOc1cc(C(=O)Nc2cc(C)nn2-c2nc(C)cc(=O)[nH]2)cc(OCC)c1OCC` the value was 100% (active); for `COC(=O)c1ccccc1NCc1cc(=O)oc2cc(O)c(O)cc12`, 75.9% (active). Consider `Cc1ccc(Nc2n[nH]nc2C(=O)Nc2ccc(C)cc2Cl)cc1`, for which the inhibition was 83.6% (active). For `CCN(CC)[P+](N(C)Cc1ccco1)(N(CC)CC)N(CC)CC` the value was 30.8%; for `Cc1ccc(-n2cc(O)nn2)cc1`, 94% (active); for `Oc1ccc(C=NNC(=S)NCC2CCCO2)c(O)c1` (configuration not stated), 101% (active).

Turning to `COCC(=O)Nc1ccc(Oc2cccc(C)c2)cc1`, the inhibition is 76.6% (active). For `Fc1ccc(CC2CCN(Cc3nc(CC4CC4)no3)CC2)cc1` the value was 83.5% (active); for `Cc1ccc(NNC2CC(=O)N(N(C)C)C2=O)cc1` (configuration not stated), 78.2% (active). For `O=C(c1cnn(-c2ccc(F)cc2)c1)c1ccccc1O` the value was 42.7%.

Regarding `CCc1ccc(NC(=O)C(C)n2cc(C(F)(F)F)ccc2=O)cc1` (configuration not stated), the inhibition was 49.6%. The value for `CC(NC(=O)c1ccc(C(F)(F)F)cc1)c1ccco1` (configuration not stated) was 62.5% (active).

With `COc1ccc(Nc2cccc3nonc23)cc1`, the inhibition was 60.3% (active). For `CC(C)Oc1ccc(CCNC(=O)c2cc(COc3ccc(F)c(F)c3)on2)cc1` the value was “inactive”; for `CCC(C)Nc1nc(-c2ccc(Cl)cc2)cs1` (configuration not stated), -10.8%.

`Clc1cncc(Oc2ccc3c(C4CC4)noc3n2)c1`: the inhibition was 78.7% (active). For `CC(C)CNc1nnnc2c1sc1nc(N3CCOCC3)c3c(c12)CCCC3` the value was -4.41%.

As for `C[C@]12C=CC(=O)C=C1CC[C@@H]1C2=CC[C@]2(C)[C@@H](C(=O)CN3CCN(c4cc(N5CCCC5)nc(N5CCCC5)n4)CC3)CC[C@@H]12`, the inhibition is 89.9% (active). On to `CC(C)(C)c1ccc2c(c1)CC(CNC(=O)/C=C/c1ccccc1)O2` (configuration not stated), for which the inhibition is 27.2%. The value for `CCOC(=O)Cc1csc(NC(=O)c2csc(-c3cc4ccccc4[nH]3)n2)n1` was 65.7% (active); that for `CC(=O)O[C@H]1C[C@@]2(C)[C@@H](C[C@@H](O)[C@H]3[C@@]4(C)CC[C@@H](O)[C@@H](C)C4CC[C@@]32C)/C1=C(\CCC=C(C)C)C(=O)O` (some centres not stated) was 69.4% (active). The value for `CN(Cc1ccc(Cl)cc1)c1nccc(-c2cc(C(=O)O)ccn2)n1` was 17.6%; that for `CC(On1nnc2ccc(Cl)cc21)C(=O)NC(=O)NC1CCCCC1` (configuration not stated) was 27.5%. The value for `Cc1ccc(NC(=O)CCC2CCCO2)cc1Cl` (configuration not stated) was 96.2% (active).

On to `COc1cccc(C=NNc2nc(-c3ccccc3)c(C)s2)c1OC`, for which the inhibition is 91.8% (active). For `Cc1ccccc1OCC1=NN2C(=N)/C(=C/c3ccc(Br)o3)C(=O)N=C2S1` the value was 51.2% (active). For the compound `C=C(C)CN=c1scc(C)n1N=Cc1sccc1C`, the inhibition is 21.6%. As to `Cc1[nH]c2ccccc2c1N=Nc1ccc(F)cc1`, the inhibition is 11.2%.

As to `O=C(CC12CC3CC(CC(C3)C1)C2)N=C1N=C2C=CC=CN2Cc2ccccc21`, the inhibition was -15.7%.

Take `CCOc1ccc2ccccc2c1C(=O)Nc1cc(C)nn1-c1nc(CC)cc(=O)[nH]1`: the inhibition is 101% (active). In the case of `CCCCCCSC1=C(C#N)C(=O)NC(CO)S1` (configuration not stated), the inhibition is 98.9% (active). On to `Cc1ccc(-c2cc(C(=O)O)n[nH]2)s1`, for which the inhibition is 99.8% (active). The value for `COC(=O)c1c(C)[nH]c(C(=O)NC(C)Cc2cccc(Cl)c2)c1C` (configuration not stated) was 30%; that for `Cc1ccccc1Cc1nnc(CN(CC(C)O)c2ccccc2)o1` (configuration not stated) was 80.1% (active); that for `CCOC(=O)CSc1ncnc2c1nnn2Cc1ccc(F)cc1` was -18.2%. For `CCCCCN(C)C(=O)c1cc(-c2ccc3ccccc3c2)on1` the value was 94% (active); for `O=C(COCc1ccccc1)N(Cc1ccccc1)Cc1nc2cc(Cl)ccc2o1`, -20.6%; for `CC(C)c1cc(C(=O)N2CCCC(N3CCN(c4cccc(C(F)(F)F)c4)CC3)C2)on1` (configuration not stated), 46.1%. The value for `CCc1nnc(N/N=C\c2cc(Cl)c(OCc3ccccc3F)c(OC)c2)n1N` was 51.4% (active). Regarding `Cc1csc(Nc2ccc(Cl)cc2)[n+]1-c1ccc(Cl)cc1`, the inhibition is 16%. Consider `O=C(N1CCc2ccccc2C1)N1c2ccccc2Sc2ccccc21`, for which the inhibition was -20%. The value for `O=C(Nc1ccc(-n2cccn2)cc1)C1CCN(CC2CCOC2)CC1` (configuration not stated) was 87.4% (active); that for `CC(C)c1cc(=O)[nH]c(-n2nc(-c3cccs3)cc2NC(=O)c2cccc(F)c2)n1` was 99.2% (active); that for `O=P(NCc1ccccc1)(Oc1ccccc1)Oc1ccccc1` was 81.5% (active).

With `CC(C)C(=O)N1CCC1(C)C(=O)Nc1ccc(-n2cccc2)cc1` (configuration not stated), the inhibition was 92.6% (active).
